The text below walks through data of ChEMBL document CHEMBL4513216, “Probing the Open Global Health Chemical Diversity Library for Multistage-Active Starting Points for Next-Generation Antimalarials” (ACS Infect Dis, 2020).

The campaign covered roughly 69,000 compounds. About 8,600 (12%) showed an effect of 50% or more. What follows is part of a selection rich in strong results, with near analogues and random picks from the rest.

In the assay the test system is Plasmodium berghei. Kind of assay: Screen against P. berghei liver stage (PbLuc), transformed with Luciferase, at 10uM. In kind it is functional, HepG2. The settings on record: tested at 10 uM.
As for `CNC(=O)c1ccc(C2CN(c3cc(C)nc(N)n3)CCO2)nc1` (stereo unspecified), the INHIBITION was determined as 25.855%.
On to `Cc1oc(-c2cccc(F)c2F)nc1CN(CCO)C(C)C`, for which the INHIBITION is reported as 13.6%.
As to `CCN(CC)C(=O)c1ccc(Cl)c(NC(=O)c2cnc(C)cn2)c1`, the INHIBITION is on record as 51.2%.
With `NS(=O)(=O)c1ccc(NC(=O)CSc2ccc3c(c2)CCC3)cc1` the figure was 66.8%.
In the case of `O=C([C@H]1C[C@H]2OCC[C@H]2N(Cc2ccccn2)C1)N1CCCCO1` it was 5.44%.
With `CCc1nc(CN2CCCC2C(=O)NC)cs1` (stereo unspecified) the figure was 49%; with `O=C(Cc1ccc(Cl)s1)Nc1ccc2c(c1)C(=O)NC2=O`, -97.9%.
As for `O=C(NCC1(Sc2ccccc2)CC1)c1c[nH]nn1`, the INHIBITION worked out at 20.8%.
With `Cc1c(C2CC2)n[nH]c1NC(=O)C1CCCN(C(=O)NCC(C)C)C1` (stereo unspecified) the figure was 35.7%; with `Oc1nc(-c2cnccn2)nc2c1CCN(Cc1ccccn1)C2`, 2.71%; with `CC(=O)c1ccc(OCC(C)O)cc1O` (stereo unspecified), 47.1%.
Consider `COc1cccc(-n2cc(-c3ccnc(N[C@H](CO)C(C)C)n3)cn2)c1`, for which the INHIBITION was 5.8%.
For `CCOc1ccc2[nH]c(=O)c(CN3CCCC3c3ccccn3)cc2c1` (stereo unspecified), the INHIBITION is 32.7%.
Take `Nc1nc(C2CCN(C(=O)c3cscn3)CC2)cs1`: the INHIBITION was 34.7%.
As to `CN(C)C[C@@H]1CCC[C@@H]2CN(c3ncccn3)C[C@@H]21`, the INHIBITION is reported as 16.1%.
For the compound `CCN(CC)S(=O)(=O)N1CCCC(c2ncc3c(n2)CCN(C)C3)C1` (stereo unspecified), the INHIBITION was 43.25%.
With `Cc1cc(NC(=O)c2ccc(C)c(F)c2)[nH]n1` the figure was -30.8%; with `CC(C)c1cc(C(=O)N2CCN(Cc3ccsc3)CC2)n[nH]1`, 36.3%.
For `Cn1nc(CN2CCCCC2)c2c1CN(C(=O)c1cccc(C#N)c1)C2`, the INHIBITION is 46.3%.
In the case of `CNc1cncc(C2CCCN2S(=O)(=O)c2ccccc2)n1` (stereo unspecified) it was -46.6%; in that of `CCc1nsc(N2CCCN(C(=O)COc3ccccc3)CC2)n1`, 53.8%; in that of `NC(=O)CN1CCCN(C(=O)CCOc2ccccc2Cl)CC1`, 29.7%.
With `OC(CN1CCN(CCOCC(F)(F)F)CC1)c1ccccc1` (stereo unspecified), the INHIBITION was found to be 56.9%.
In the case of `O=C(Cn1cnc2sccc2c1=O)NCCc1nnc2ccccn12` it was 46.4%.
For the compound `Fc1ccc(CN2C[C@@H](OCc3ccccn3)[C@H]3COC[C@H]32)cc1`, the INHIBITION was 43.9%.
With `Cc1ccc(C)c(C(=O)Nc2ccc(OC3CCN(C)CC3)cc2)c1` the figure was 55.8%.
Turning to `Cn1cncc1CN1CCOC(Cc2ccccc2)C1` (stereo unspecified), the INHIBITION turned out to be -54.1%.
In the case of `CCS(=O)(=O)N1CC[C@H]2CO[C@H](CN(C)C)[C@H]2C1`, the INHIBITION is reported as 19.4%.
For `Cc1ccc(N2CC(c3nccc(C)n3)C2)nn1`, the INHIBITION is listed as 19.64%.
In the case of `CC(C)NC1CCCc2nc(-c3ccccc3)ncc21` (stereo unspecified), the INHIBITION is -36.3%.
With `Cc1occc1C(=O)N1C[C@@H](C(=O)NCc2ccco2)C[C@H]2OCC[C@H]21` the figure was 32.2%; with `CC(C)CCC(=O)Nc1ccc2oc(=O)n(CCN(C)C)c2c1`, -34.8%.
In the case of `c1ccc(CCN2CCN(c3ccc4nncn4n3)CC2)cc1` it was 60.9%; in that of `Cc1nc(N2CC[C@@H](c3ccc4ccccc4c3)[C@H](O)C2)no1`, 31.2%.
For `CN1CCN(CCNC(=O)c2sccc2C2CC2)CC1`, the INHIBITION came to 31.6%.
With `Cn1cc(-c2nc(C3CCN(CC4CC4)CC3)cc3c2ncn3C)cn1` the figure was 61.5%.
In the case of `CC(=O)N1CCCC2(CCN(Cc3ccc(Cl)c(F)c3)C2)C1` (stereo unspecified) it was 13.7%; in that of `CC(C)C(=O)N1CCCC1C(=O)Nc1cc(C(F)(F)F)ccc1F` (stereo unspecified), 20.6%.
Turning to `N#Cc1cccc(S(=O)(=O)NC(=O)c2csc(-c3ccco3)n2)c1`, the INHIBITION stood at 24.3%.
In the case of `CC(=O)N1CCOC(c2c(C(=O)O)sc3ccccc23)C1` (stereo unspecified) it was -9.51%; in that of `Cc1cnn(CC2CCCN2Cc2noc(C(C)(C)C)n2)c1` (stereo unspecified), -9.37%.
In the case of `CCCc1cnc(C)nc1N1CCC2(CCCO2)CC1` it was 13.1%; in that of `Cc1csc(C2NC3(CCCC3)C(=O)N2CC2CC2)n1` (stereo unspecified), 43.5%.
Regarding `Cc1nccc(N2C[C@@H](CN3CCCC3)[C@@H](CO)C2)n1`, the INHIBITION is given as 13%.
In the case of `O=C(c1ccnnc1)N1CCN2C[C@H](Oc3cccc(F)c3)C[C@H]2C1` it was 26.1%.
`O=C1c2cccnc2OC(CN2CCOCC2)CN1CC1CC1` (stereo unspecified): the INHIBITION was 24.5%.
Turning to `Cc1nc(C2CCCN(C(=O)c3cc(Cl)c[nH]3)C2)sc1C` (stereo unspecified), the INHIBITION was 40.9%.
For `CCN1C(=O)CCCC12CCCN(C(=O)c1occc1C)C2` (stereo unspecified), the INHIBITION amounted to 23.5%.
With `O=C(CN1CCCC(c2ncc[nH]2)C1)NCCCN1CCCCCC1=O` (stereo unspecified), the INHIBITION is on record as 45.4%.
In the case of `Cc1ccc(=O)n(CC2(O)CCN(Cc3cc(C)c(O)c(C)c3)CC2)n1` it was 42.1%.
In the case of `NC(=O)c1cnc(-c2ccccc2)nc1CCNC(=O)CN1CCCC1` it was 12.8%.
With `Cn1ccc(C(=O)NCCOc2ccc3c(c2)OCO3)cc1=O` the figure was -3.54%.
As for `Cc1ncsc1CN1CC[C@H]2OCC[C@@]2(C(=O)NC(C)C)C1`, the INHIBITION is 11.1%.
In the case of `O=C(CCn1cnc2cc(F)c(F)cc21)N1CCN(C2CC2)CC1` it was -27.6%; in that of `CCN(CC(=O)NC(C)C)C(=O)c1ccc(-c2ccsc2)nc1C`, 47%; in that of `Cc1[nH]c(=O)[nH]c(=O)c1CN1CCCC(CCc2ccccc2F)C1` (stereo unspecified), 19.7%.
In the case of `CN1C[C@@H]2CC[C@H]1CN(C(=O)COCc1nc3ccc(F)cc3[nH]1)C2` it was 35.1%; in that of `Cc1nn(C)c(Cl)c1C1CCCN1Cc1ccc(C(N)=O)cc1` (stereo unspecified), -1.14%; in that of `COc1ccccc1OCCCN(C)c1cc(C)nc(N)n1`, 61.2%.
In the case of `O=C(c1cscn1)N1CCc2c(COCC3CC3)cncc2C1` it was 58.4%.
For the compound `CC(C)c1ccc2c(c1)CCCN2C(=O)CN(C)S(C)(=O)=O`, the INHIBITION is reported as 48.3%.
In the case of `Cn1cc(C(=O)Nc2ccc(CC(=O)NC3CC3)cc2)nn1` it was 11.3%.
In the case of `CS(=O)(=O)c1ccc2c(c1)N(C(=O)Cc1cccc(F)c1)CCC2` it was 30.9%; in that of `CC(Oc1ccccc1)C(=O)N1CCCN(Cc2nccn2C)CC1` (stereo unspecified), 54.4%.
Regarding `Cn1cnnc1C1CCN(C(=O)CCCOCc2ccccc2)CC1`, the INHIBITION is 43.2%.
With `CC(C)[C@H]1CN(C2Cc3ccccc3C2)C[C@@H]1NS(=O)(=O)N(C)C` the figure was 55%; with `CS(=O)(=O)NC[C@@H]1OC[C@H]2CN(C(=O)c3ccccn3)CC[C@H]21`, -2.17%; with `COc1ccc(CC(=O)N2CCCCC2Cn2cccn2)cc1` (stereo unspecified), -8.11%.
`CS(=O)(=O)c1ccc(C(=O)N2CCCC(n3ccnc3)C2)cc1` (stereo unspecified): the INHIBITION amounted to -9.76%.
Turning to `Cc1ccc(CN(C)c2cc(N3CCCC3CO)ncn2)s1` (stereo unspecified), the INHIBITION turned out to be -21.4%.
In the case of `Cc1cnc(N2CCC3(CC2)CC3C(=O)NCC2CC2)nc1` (stereo unspecified) it was 16.9%; in that of `CCS(=O)(=O)N1Cc2ccccc2CC1C(=O)OCc1cc(C)no1` (stereo unspecified), 60.2%.
With `O=C(CCNC(=O)c1ccoc1)Nc1cc(F)ccc1F`, the INHIBITION is 24.8%.
`CN(C)CCO[C@@H]1CC[C@H]2[C@H]1OCCN2C(=O)CCc1ccccc1`: the INHIBITION is recorded as 5.65%.
With `CC[C@H](C)[C@H](N)C(=O)N1CC(=O)c2sc(NCc3ccccc3)nc2C1` the figure was 61.9%; with `Cc1cccc(C)c1Nc1noc2c1CN(C(=O)c1ccn(C)n1)CC2`, 30.35%.
Regarding `NC(=O)CCn1cc(CNCc2csc(N)n2)c2ccccc21`, the INHIBITION is listed as 60.9%.
In the case of `CCc1n[nH]c(C2CN(C(=O)c3ccc(Cl)cn3)CCO2)n1` (stereo unspecified) it was 25.4%.
In the case of `CCOc1ccccc1OC1CCN(C(=O)c2c[nH]nn2)CC1` it was 33.8%; in that of `O=C(NCc1ccc(CN2CCCC2)cc1)NC1(CO)CCCC1`, 62.8%; in that of `CC(C)(CNC(=O)C1CCCN(C(N)=O)C1)c1cccc(Cl)c1` (stereo unspecified), 21.5%.
In the case of `Cc1noc(CN(C)Cc2ccc3c(c2)OCO3)n1` it was 19.2%; in that of `Cc1cnc(N2C[C@@H]3[C@@H](C2)OCC(=O)N3CC2CC2)nc1`, 31.9%; in that of `Cc1occc(=O)c1OCc1noc(C(=O)NCC(C)C)n1`, 26.9%.
As to `C[C@@H]1CN(C(=O)C2CCOCC2)C[C@]12CCN(c1cccnc1)C2=O`, the INHIBITION is given as 18.5%.
In the case of `Cn1cnc2c1C(C(=O)N1CCCO1)N(C(=O)c1ccccc1)CC2` (stereo unspecified) it was 70.4%.
For the compound `CC(=O)Nc1nc(C(=O)N2CCCCC2Cn2cccn2)cs1` (stereo unspecified), the INHIBITION is -27.8%.
Consider `O=c1ccc(-c2cccs2)nn1CN1CCOCC1`, for which the INHIBITION is given as -1.33%.
Consider `COc1ccccc1N1CCN(Cc2cnc3c(c2)c(C)nn3C)CC1`, for which the INHIBITION was 32.3%.
With `Cc1ncc(CNC(C)(C)CO)c2cc(C(=O)c3ccc(Br)cc3)oc12` the figure was 65.3%; with `CN(C)CCN(C)C[C@@H]1CN(C(=O)NC2CCCC2)C[C@@H]1CO`, 27.4%; with `COc1cccc(N2CCC(CNC(=O)NCc3ccco3)C2)c1` (stereo unspecified), -51%.
Turning to `COc1cc(C(=O)N2CC(Oc3ccccc3Cl)C2)ccn1`, the INHIBITION is recorded as 27.5%.
With `Cc1nc(N(C)C2CCCCC2)ncc1C(C)NC(=O)c1cccnc1` (stereo unspecified) the figure was 77.5%; with `COCCN1CCN(Cc2cnc(C)nc2)CC1`, -9.32%; with `CC(=O)NCC(=O)N1CCn2cc(CN3CCCCC3)nc2C1`, 68.8%.
Take `Cc1ccc(CN2C[C@@H]3C[C@H](C(=O)NCc4cccnc4)[C@H](C2)O3)cc1`: the INHIBITION came out at 42.3%.
With `CC(C)(C)c1n[nH]cc1CNCC1CCN(C2CC2)C1` (stereo unspecified) the figure was 26.3%; with `CN(C(=O)c1ccccc1F)[C@@H]1CC[C@@H](O)[C@@H]1O`, 34.1%; with `Cc1ccc(OCCC(=O)N2CCOCC2c2ncon2)cc1C` (stereo unspecified), 21.6%.
With `CNc1cccc(C2CCCN(C(=O)c3coc(C)n3)C2)n1` (stereo unspecified) the figure was 41.2%; with `O=C1CC(c2ccc3c(c2)OCO3)c2c(n3ccsc3nc2=O)N1` (stereo unspecified), 5.85%.
In the case of `CN1CCN(C)c2cc(NC(=O)c3cc[nH]n3)ccc2C1` it was 43.1%; in that of `Cc1nn(C)c(Cl)c1C1CCCN1C(=O)c1ccncc1` (stereo unspecified), 38.5%.
For `COCCN(Cc1ccccn1)C(=O)CC1OCCc2sccc21` (stereo unspecified), the INHIBITION came out at 35%.
For the compound `O=C(NC1CC1)c1ccccc1NCc1cn2cccnc2n1`, the INHIBITION is recorded as -17%.
